The term inhibition denotes the change of the read-out against control, counted positive when it falls.

The source of these data is ChEMBL document CHEMBL3433997, “St. Jude Leishmania screening dataset” (2016).

In this assay the target is Solute carrier family 2, facilitated glucose transporter member 1 (Homo sapiens) (UniProt P11166). Kind of assay: ST_JUDE_LEISH: Cytotoxicity at 2uM final concentration against transgenic Leishmania Mexicana promastigotes LmGLUT1 that are glucose transport deficient and complemented with the human glucose transporter GLUT1. Activity is measured by DNA content using SYBR green in vitro. The assay is classed as functional.
Solute carrier family 2, facilitated glucose transporter member 1 (Homo sapiens), sequence (P11166 whole entry): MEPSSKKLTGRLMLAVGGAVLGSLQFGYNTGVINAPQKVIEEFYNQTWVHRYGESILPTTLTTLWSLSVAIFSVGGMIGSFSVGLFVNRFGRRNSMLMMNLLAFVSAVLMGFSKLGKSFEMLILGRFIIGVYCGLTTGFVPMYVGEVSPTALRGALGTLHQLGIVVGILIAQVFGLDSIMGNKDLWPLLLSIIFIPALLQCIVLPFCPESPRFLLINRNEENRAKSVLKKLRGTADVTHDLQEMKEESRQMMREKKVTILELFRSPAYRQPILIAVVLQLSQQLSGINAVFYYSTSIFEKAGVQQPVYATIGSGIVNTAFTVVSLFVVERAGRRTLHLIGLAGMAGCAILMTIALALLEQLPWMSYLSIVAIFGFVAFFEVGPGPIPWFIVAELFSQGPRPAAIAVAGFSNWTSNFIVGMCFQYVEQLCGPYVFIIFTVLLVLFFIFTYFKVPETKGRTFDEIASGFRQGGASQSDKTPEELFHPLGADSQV
For `Nc1ccc(-c2csc(Nc3ccncc3)n2)cc1`, the inhibition amounted to 2.7%.

Take `Cc1cc(N)c2cc(NC(=O)c3cc(C(F)(F)F)cc(C(F)(F)F)c3)ccc2n1`: the inhibition worked out at 0.38%. The figure for `O=C(NC(c1ccc(Cl)cc1)c1ccc2cccnc2c1O)c1ccccc1` (stereo not given) is 0.27%; for `COc1cc2cc(C(=O)Nc3ccccc3)c(N)nc2cc1OC` it is 0.36%; for `CCc1ccc(NC(=O)c2ccc(CN3CCCN(Cc4ccc(C)s4)CC3)cc2)cc1` it is 3.79%.

For the compound `CC(C)c1ncc(-c2ccncc2)c(C2CCC(CNC(=O)c3cccnc3)CC2)n1` (stereo not given), the inhibition was found to be 3.2%. In the case of `COc1ccc(-c2nc3c4ccccc4c4ccc(I)cc4c3[nH]2)cc1`, the inhibition is 5.22%. The value for `O=C(NCCCCN1CCC(C(c2ccccc2)c2ccccc2)CC1)c1ccc(NC(=O)c2ccc(Cl)cc2)cc1` was -0.78%.

In the case of `N#Cc1cccc(COC(=O)C2=C(COc3ccccc3Cl)NC(=O)NC2c2c[nH]c3cnccc23)c1` (stereo not given), the inhibition was 9.04%.

Regarding `CC1CC1C(=O)NC1CCN(CC2(c3ccccc3)CCCCC2)CC1` (stereo not given), the inhibition turned out to be 0.87%. `Oc1cc2c(cc1CN1CCN(Cc3cccs3)CC1)CCC2`: the inhibition stood at 0.97%. The value for `Cc1cc(OCCCN2CCCC2)ccc1NC(=O)COc1ccc(Cl)cc1C(=O)c1cc(C#N)cc(C(F)(F)F)c1` was 73%. As to `CNC(=O)CSc1nnc(-c2ccc(C)cc2)c(-c2ccc(C)cc2)n1`, the inhibition is 2.46%. The value for `O=C(Cn1c(CCc2cccc(F)c2F)nc(=O)c2ccccc21)N(Cc1ccc(-c2ccc(C(F)(F)F)cc2)cc1)C1CCN(C2CCOCC2)CC1` was 1.91%.

For `CCCOc1ccc(C=C(CC(=O)O)c2nc3ccccc3s2)cc1OCC`, the inhibition is 2.27%. Take `O=C(Nc1ccc(S(=O)(=O)N2CCCCC2)cc1)c1cc(-c2cc(Cl)ccc2O)n[nH]1`: the inhibition worked out at 6.03%.

As to `CCCCCCCN(Cc1ccc(OC(C)(C)C(=O)OCC)cc1)C(=O)Nc1ccccc1OCC`, the inhibition was -0.85%. For `COc1ccc(CN(C)CCCCc2ccc(NC(=O)COc3cccc4sc5ccccc5c(=O)c34)cc2)cc1OC`, the inhibition was 1.62%. The figure for `O=C(/C=C/c1ccccc1Cl)Nc1ccc(Br)c(OCCN2CCN(CCN3CCOCC3)CC2)c1` is 1.48%; for `Clc1cc2c(Nc3ccc(Oc4ccccc4)cc3)ccnc2cc1-c1ccc(CNCCN2CCOCC2)o1` it is -1.44%; for `CCCCCCNC(=O)C1Cc2c([nH]c3ccc(Br)cc23)C2(CCN(CCc3ccccc3)CC2)N1` (stereo not given) it is 13.8%. The figure for `CCCOc1ccc(N2C(N)=NC(N)=NC2(C)C)cc1` is 3.43%; for `N#Cc1ccc(N/C(=N\c2ccccc2Br)N(C2CCCCC2)C2CCCCC2)c(O)c1` it is 6.11%.

On to `CCCCCCNC(=O)C1Cc2c([nH]c3ccc(C)cc23)C2(CCN(Cc3ccccc3)CC2)N1` (stereo not given), for which the inhibition came to 0.98%. For `Cc1cccc(Nc2nc(N[C@@H]3CCCNC3)nc3cc[nH]c(=O)c23)c1`, the inhibition was found to be 92.3%. The figure for `Oc1ccc(CCNc2nc(NCCCOc3ccccc3-c3ccncc3)nc(N3CCNCC3)n2)cc1` is 3.68%; for `CC(C)c1ccc(NC(=O)c2ccc(C(=O)NC3CCN(Cc4ccccc4)CC3)cc2)cc1` it is 1.09%. Take `CC1(C(=O)Nc2ccc([N+](=O)[O-])cc2O)CC2c3ccccc3C1c1ccccc12` (stereo not given): the inhibition was 2.18%. The figure for `COC(=O)c1ccc2nc(-c3cc(OC)c(O)c(C(=O)NC4CCN(Cc5ccccc5)CC4)c3)[nH]c2c1` is 8.4%. Take `CN1CCN(Cc2cc3cc(NC(=O)/C=C/c4cccc(Cl)c4)ccc3s2)CC1`: the inhibition came to 0.65%. For the compound `CCN(CC)CCCOc1ccc(Nc2nccc(-c3c(-c4cccc(NC(=O)c5c(F)cccc5F)c4)nn4ccccc34)n2)cc1F`, the inhibition was 58%.

Consider `CC(C)(C)c1ccc(NC(=O)c2cccc(CN3CCCN(Cc4ccc(F)cc4)CC3)c2)cc1`, for which the inhibition was found to be 3%. The figure for `CN1CCC(NCc2ccc(S(=O)(=O)Nc3ccc(Oc4cccc(Cl)c4)cc3)cc2)CC1` is 1.15%; for `CNC(=O)c1ccccc1Nc1nc(Nc2ccc(N3CCOCC3)cc2)ncc1Cl` it is 77.2%. Turning to `CCc1c(CCNCCCCCCNCCc2ccc3c(c2C)OCO3)ccc2c1OCO2`, the inhibition worked out at 8.6%. For the compound `COc1cccc(C(=O)C2CC2CN(C)CC(O)c2cc(C)c(OC)cc2C)c1` (stereo not given), the inhibition came to 1.05%.

For the compound `OCc1c(Cl)cc(Cl)cc1CNCCCNc1nc2ccccc2[nH]1`, the inhibition is 5.72%. As to `CC(C)N1CCC(N(Cc2ccc(-c3ccc(Cl)cc3)cc2)C(=O)Cn2c(CCc3cccc(F)c3F)cc(=O)c3ccccc32)CC1`, the inhibition amounted to 2.59%. Take `Clc1ccc(/N=C(/NCCCCCCCN/C(=N\c2ccc(Cl)cc2)Nc2ccc(Cl)cc2)Nc2ccc(Cl)cc2)cc1`: the inhibition came to 0.4%. The value for `Clc1ccc2c(NCc3ccccc3)ccnc2c1` was 1.8%.
